For assay [1], the system named is Zika virus NS2B-NS3 protease (linked construct). In words: Primary screen NINDS Rhodamine qHTS for Zika virus inhibitors (AID 1347160). Further: potency means the concentration at half of the fitted maximal effect; nearly all actives have a fitted effect of over 55% in size. In outline: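 In 10 mM Tris-HCl pH 8.0 containing 0.01% Tween 20, linked NS2B-NS3 protease (25 nM final) is exposed to test compounds for 15 min. Cleavage of 1.5 microM Rhodamine110 substrate is tracked by fluorescence over 15 min.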
On the technique in general: Quantitative high-throughput screening tests each substance at several concentrations.

Assay [2] is described as follows: Panc-1005 Cancer Cell Toxicity qHTS against the NCATS CANVASS Library (AID 1347349). Further: nearly all actives have a fitted effect of over 60% in size. Further: potency means the concentration at half of the fitted maximal effect. In outline:
(§1)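 1000 cells/well seeded and rested 4 h at 37 °C before pin transfer of compounds in an 11-pnt series. Exposure 72 h at 37 °C/5% CO2; viability by CellTiter-Glo luminescence after 15 min at room temperature.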

The nature of assay [3]: COV-362 Cancer Cell Toxicity qHTS against the NCATS CANVASS Library (AID 1347352). Further: series mostly up to about 38 µM. In short, it runs like this:
(§2)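 qHTS cytotoxicity: compounds tested in 11 concentrations on 1000 seeded cells per well over 72 h; bortezomib served as control; signal from CellTiter-Glo luminescence.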

The nature of assay [4]: A2780 Cisplatin Sensitive Ovarian Cancer Cell Toxicity qHTS against the NCATS CANVASS Library (AID 1347353). Further: nearly all actives have a fitted effect of over 60% in size. Further: potency means the concentration at half of the fitted maximal effect. In short, it runs like this:
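Seventy-two-hour exposure of cisplatin-sensitive A2780 ovarian cells to an 11-concentration qHTS series; cytotoxicity is inferred from loss of ATPLite luminescence. Bortezomib titration served as positive control.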

Assay [5] can be described thus: UWB1.289-WTBRCA1 Cancer Cell Toxicity qHTS against the NCATS CANVASS Library (AID 1347354). Further: potency means the concentration at half of the fitted maximal effect. In short, it runs like this: as §2
Assay [6] in a line: HEK-293 Cancer Cell Toxicity qHTS against the NCATS CANVASS Library (AID 1347355). Further: nearly all actives have a fitted effect of over 65% in size. Further: potency means the concentration at half of the fitted maximal effect. On outcome: series mostly up to about 46 µM. In outline:
as §2

Assay [7] concerns NAD(P)H diaphorase (Clostridium kluyveri). In words: Diaphorse counterscreen qHTS: Assay Interference Panel against the NCATS CANVASS Library (AID 1347362). In short, it runs like this: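 Counterscreen for coupling-enzyme interference: resorufin fluorescence from resazurin/NADH turnover, read after 5 min at room temperature. Compounds were tested over an 11-point series after 15 min dark preincubation with diaphorase in PBS-Tween.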
(The purpose of a counterscreen is to sort out artefacts and off-target activity.)

Assay [8] is described as follows: KB-8-5-11 Cancer Cell Toxicity qHTS against the NCATS CANVASS Library (AID 1347364). Further: nearly all actives have a fitted effect of over 75% in size. Further: potency means the concentration at half of the fitted maximal effect. In short, it runs like this: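 Natural products were titrated in 11 points onto KB-8-5-11 cells, 500 per well, and cytotoxicity was scored from CellTiter-Glo luminescence after 72 hr culture.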
A short description of assay [9]: SDT Cancer Cell Toxicity qHTS against the NCATS CANVASS Library (AID 1347365). Further: nearly all actives have a fitted effect of over 60% in size. Further: potency means the concentration at half of the fitted maximal effect. In short, it runs like this:
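Dispense 500 SDT cells per well; pin-transfer compounds; incubate 72 hr at 37C, 5% CO2, 95% RH; add CellTiterGlo and read luminescence.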

Assay [10] is described as follows: G06 Cancer Cell Toxicity qHTS against the NCATS CANVASS Library (AID 1347368). Further: nearly all actives have a fitted effect of over 60% in size. Further: potency means the concentration at half of the fitted maximal effect. In short, it runs like this:
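Cytotoxicity toward canine glioma G06 cells is scored from cellular ATP via luminescence after 72 hr compound exposure at 500 cells/well.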

The target in assay [11] is Nuclear receptor subfamily 1 group I member 3 (Homo sapiens) (UniProt Q14994). In words: qHTS for Constitutive Androstane Receptor (CAR) Antagonist screened against the NCATS CANVASS Library (AID 1347372). Further: potency means the concentration at half of the fitted maximal effect. In outline: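 HepG2-CYP2B6-hCAR double-stable cells plated, 4hr attach; cpd pin-transferred; CITCO 50 nM final; 24hr 37C/5% CO2; CellTiter-Fluor 1hr (fluorescence), then ONE-Glo luminescence.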

Assay [12] can be described thus: qHTS for Hypoxia signaling pathway (HIF-1) agonists against the NCATS CANVASS Library (AID 1347375). Further: potency means the concentration at half of the fitted maximal effect. In outline:
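Inducers of HIF-1 signaling were detected in ME-180 cells bearing an HRE-driven beta-lactamase reporter after 17 h compound exposure. Activity came from CCF4-AM FRET emission ratio (460/530 nm) in qHTS format.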

The nature of assay [13]: DH5-alpha competent E. coli microbial cell viability qHTS against the NCATS CANVASS Library (AID 1347377). The conditions noted are these: outcome: dose series up to 46.1 µM unless noted. In short, it runs like this:
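Cell viability of competent DH5-alpha E. coli is scored from ATP content by luminescence. Cells sit overnight at 37C with compound across an 11-point concentration series.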

Assay [14] in a line: qHTS assay for small molecule disruptors of mitochondrial membrane potential screened against the NCATS CANVASS Library (AID 1347389). Further: nearly all actives have a fitted effect of over 60% in size. Further: potency means the concentration at half of the fitted maximal effect. In outline: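 Compounds tested in 11-point qHTS series on HepG2 cells for 1 hr; membrane-potential dye added for 30 min at 37C. Lower red-to-green ratio indicates loss of potential.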
Assay [15] can be described thus: qHTS for activators of Nrf2/ARE signaling pathway screened against the NCATS CANVASS Library (AID 1347391). Further: nearly all actives have a fitted effect of over 60% in size. Further: potency means the concentration at half of the fitted maximal effect. In short, it runs like this: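 Cells carrying an ARE-driven beta-lactamase reporter (HepG2 background) are dosed for 16 h, then stained with CCF4. Cell viability in the same wells is measured by CellTiter-Glo luminescence.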
Assay [16] is described as follows: qHTS for activators of dead-cell proteases activity screened against the NCATS CANVASS Library (AID 1347392).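 Further: luminescence from protease leaking out of membrane-damaged cells cleaving impermeant substrate; rising signal means more cytotoxicity.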 In short, it runs like this:
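Compounds are pin-transferred onto attached HepG2 cells, giving 11 final concentrations. After 5 h at 37C, AAF-aminoluciferin reagent is added and luminescence is recorded at room temperature.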

Assay [17] can be described thus: qHTS for inhibitors of Wild type Zika virus screened against the NCATS CANVASS Library (AID 1347396).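 Further: ATP luminescence of surviving cells so rescue from viral cell killing; series mostly up to about 46 µM.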 In outline:
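Luminescent CellTiter Glo read-out of virus-induced cytotoxicity, 72 h post-infection, in Vero 766 cells. Compounds were tested at 11 concentrations; uninfected, vehicle-treated wells defined 100% inhibition.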

Assay [18] can be described thus: Redox Reaction Profiling qHTS: Assay Interference Panel against the NCATS CANVASS Library (AID 1347401). In outline:
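Cell-free redox surrogate: 5 uM resazurin + 200 uM DTT, 50 mM HEPES pH 7.3/50 mM NaCl; cpds pinned, 11-pt qHTS; Ex525/Em598 read t0 and t=15 min, dark.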

The nature of assay [19]: qHTS for Activators of p53 Stress Response Pathway screened against the NCATS CANVASS Library (AID 1347388). In outline:
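Beta-lactamase reporter driven by p53 response elements in HCT-116 cells, read as the 460 nm/530 nm emission ratio after CCF4 loading, following 16 h of exposure to an 11-point series. Cell viability was measured in the same wells by CellTiter-Glo luminescence.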

Assay [20] can be described thus: SW1088 Cancer Cell Toxicity qHTS against the NCATS CANVASS Library (AID 1347350). Further: nearly all actives have a fitted effect of over 75% in size. Further: potency means the concentration at half of the fitted maximal effect. In short, it runs like this: as §1

SMILES strings stand for the structures. Records with an inconclusive call do not appear. Unmarked numbers belong to inactive results. The source made the active and inactive calls. The call rests on the fitted dose curve; in most records, active means well fitted curve in the direction sought with a large enough effect; inconclusive means small, poorly fitted or top-dose-only effect, or another doubt; inactive means no such curve, though single readings can be large; an effect the other way counts as inactive or inconclusive.

Chain of Nuclear receptor subfamily 1 group I member 3 (Homo sapiens) (Q14994 whole entry, looked up): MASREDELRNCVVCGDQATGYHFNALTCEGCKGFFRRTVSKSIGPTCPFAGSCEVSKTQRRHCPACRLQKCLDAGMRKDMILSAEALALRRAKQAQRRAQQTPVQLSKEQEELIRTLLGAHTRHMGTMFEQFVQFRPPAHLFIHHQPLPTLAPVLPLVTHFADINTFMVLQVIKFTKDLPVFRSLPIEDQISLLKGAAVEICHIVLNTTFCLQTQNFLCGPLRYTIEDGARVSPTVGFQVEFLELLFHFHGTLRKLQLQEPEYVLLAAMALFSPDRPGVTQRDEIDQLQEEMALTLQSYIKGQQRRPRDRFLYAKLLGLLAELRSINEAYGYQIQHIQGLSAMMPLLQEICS

As to `Oc1ccc([C@H]2Oc3ccc(/C=C/c4cc(O)cc(O)c4)cc3C2c2cc(O)cc(O)c2)cc1` (stereo partly drawn), the Potency in assay [1] is 24.7 µM (active). In addition, the Potency entry in [2], in assay [3], in assay [4], in assay [5], in assay [6] and in assay [7] was “inactive” each time. Also, the Potency entry in [8], in [9], in assay [10], in [11], in assay [12] and in assay [14] was “inactive” throughout. Besides, the Potency result in assay [15], in [16], in assay [17] and in [18] was “inactive” each time. For the same compound, the compound was classed as inactive in [13].
Turning to `CO[C@H]1/C=C/CC[C@@H](S[C@@H]2O[C@H](CO)[C@@H](O)[C@H](O)[C@H]2O)CC(=O)O[C@@H](/C(C)=C/[C@H](C)C(=O)CCCC2CC(=O)NC(=O)C2)[C@@H](C)[C@@H]1O`, the Potency was 4.21 µM (active) in assay [2]; 1.05 µM (active) in [4]; 1.87 µM (active) in assay [6]; 1.18 µM (active) in assay [9]; 1.48 µM (active) in [10]; 14.8 µM (active) in assay [11]. Moreover, the Potency result in [7], in assay [12], in assay [19], in assay [14], in [15] and in [16] was “inactive” throughout. In addition, the Potency entry in assay [17] was “inactive”. Also, the compound was classed as inactive in assay [13].
`CC1=CC2=C[C@H](C)C[C@@]23OC(=C(C)C3=O)CC(C)(C)/C=C/C1=O`: the Potency is 0.943 µM (active) in assay [2]; 5.95 µM (active) in assay [20]; 0.209 µM (active) in assay [4]; 11.8 µM (active) in assay [5]; 0.526 µM (active) in [6]; 2.09 µM (active) in assay [8]. Further, the Potency in assay [9] was 0.662 µM (active); in assay [10], 0.833 µM (active); in assay [12], 5.29 µM (active); in [14], 5.24 µM (active); in [15], 0.0741 µM (active). Also, the Potency result in [7], in assay [11], in [19] and in [18] was “inactive” in each case. For the same compound, the compound was classed as inactive in [13].
Consider `O=Cc1ccc2n1C[C@@]1(C[C@H](O)[C@H](O)CO1)OC2`, for which the Potency entry in [20], in assay [4], in assay [6], in assay [7], in assay [8] and in assay [9] was “inactive” throughout. In addition, the Potency result in assay [10], in [11], in assay [12], in assay [19], in assay [14] and in assay [15] was “inactive” throughout. Further, the Potency result in [16], in assay [17] and in [18] was “inactive” in each case. Further, in assay [13], the outcome was inactive.
For `C=C1C[C@@]23C=CC(=O)[C@@](C)(CCCC(C)C(=O)O)[C@@H]2C[C@@H]1CC3` (stereo partly drawn), the Potency entry in assay [2], in [3], in assay [4], in [5], in assay [6] and in [7] was “inactive” each time. Moreover, the Potency entry in [8], in [9], in assay [11], in assay [12], in [19] and in assay [14] was “inactive” each time. For the same compound, the Potency entry in assay [16], in assay [17] and in assay [18] was “inactive” in each case. Moreover, the call in [13] was inactive. Also, the Potency in assay [15] was 16.6 µM (active).
For `Oc1ccc(/C=C2/c3cc(O)cc(O)c3C(c3ccc(O)cc3)[C@H]2c2cc(O)cc(O)c2)cc1` (stereo partly drawn), the Potency entry in [20], in [3], in [4], in assay [6], in [7] and in assay [8] was “inactive” throughout. Moreover, the Potency result in assay [9], in assay [10], in assay [11], in [12], in assay [19] and in [14] was “inactive” throughout. The Potency result in assay [15], in [16], in assay [17] and in assay [18] was “inactive” in each case. Also, the compound was classed as inactive in assay [13].

Source of the values: PubChem BioAssay (NCATS).
